Screening results (PubChem BioAssay)
DT40 TDP1 CPT: growth inhibition of DT40 Tdp1-/-;hTDP1 cells with camptothecin (screen for TDP1 inhibitors); chicken DT40 Tdp1-/-;hTDP1 cells + 20 nM CPT, ATP luminescence, 48 h; Potency, µM (titrated, usually from 46.2 µM), without a hit: at the highest dose activity change, negative = growth inhibition, hits mostly inhibitors; 420,000 compounds, 12% hits; AID 686979; note: potency is the fitted concentration of half-maximal effect; nearly all actives have a fitted effect of over 55% in size
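Chicken DT40 Tdp1-/- cells complemented with human TDP1, 400 cells/well, exposed to compounds plus 20 nM camptothecin for at least 48 h at 37 C; viability read as ATP content by CellTiter-Glo luminescence.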
TDP1 cell noCPT: qHTS for Inhibitors of human tyrosyl-DNA phosphodiesterase 1 (TDP1): qHTS in cells in absence of CPT; DT40 Tdp1-/- hTDP1 cells, no CPT, ATP luminescence, 48 h; Potency, µM (titrated, usually from 46.2 µM), for inactives: at the top dose activity change, negative = growth inhibition, hits mostly inhibitors; 420,000 compounds, 15% hits; AID 686978, 2013; note: potency is the fitted concentration of half-maximal effect; nearly all actives have a fitted effect of over 55% in size
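Compound effects on proliferation are scored in DT40 Tdp1-/-;hTDP1 cells in the absence of CPT. ATP levels (CellTiter-Glo luminescence) are recorded after a ≥48 hr, 37 °C incubation.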
VP16 counter: counter-screen for ROR gamma inhibitors: Gal4-VP16 reporter; Drosophila S2 Gal4-VP16 UAS-luciferase, luminescence, 20 h; Potency, µM (doses to about 53.6 µM), for the others: at the top dose activity, negative = inhibition, most hits filed as inhibitors; 310,000 compounds, 3.5% hits; AID 2546;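 note: Gal4-VP16 expression switched on by copper sulfate through the metallothionein promoter; potency is the fitted concentration of half-maximal effect; nearly all actives have a fitted effect of over 50% in size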
IL-1B inflam inh: inhibitors of inflammasome signaling (IL-1 beta secretion) | THP-1 LPS/ATP IL-1B secretion, AlphaLISA, 16 h; hits give low values | activity change, % at 57.5 µM | 360,000 compounds, 4.7% hits; in the data active = activity change below about -50%; inconclusive = mostly about -30% to -49%
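Secreted IL-1B measured by AlphaLISA bead assay after 16 h compound exposure of THP-1 cells; compounds (final up to 57.5 uM) added 1 h before LPS (250 ng/mL) and ATP (1.25 mM) stimulation; lower signal means less secretion.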
RORg inh: inhibitors of mouse ROR gamma transcriptional activity. 310,000 compounds, 5.4% hits. P51450. Drosophila S2 Gal4-RORgamma UAS-luciferase reporter, 20 h. AID 2551. Potency, µM (highest dose often 53.6 µM), inactives show at the highest dose activity change, negative = inhibition, hits mostly inhibitors; note: potency is the fitted concentration of half-maximal effect; nearly all actives have a fitted effect of over 60% in size
Target sequence (P51450 whole entry, looked up, the tested form may be a part): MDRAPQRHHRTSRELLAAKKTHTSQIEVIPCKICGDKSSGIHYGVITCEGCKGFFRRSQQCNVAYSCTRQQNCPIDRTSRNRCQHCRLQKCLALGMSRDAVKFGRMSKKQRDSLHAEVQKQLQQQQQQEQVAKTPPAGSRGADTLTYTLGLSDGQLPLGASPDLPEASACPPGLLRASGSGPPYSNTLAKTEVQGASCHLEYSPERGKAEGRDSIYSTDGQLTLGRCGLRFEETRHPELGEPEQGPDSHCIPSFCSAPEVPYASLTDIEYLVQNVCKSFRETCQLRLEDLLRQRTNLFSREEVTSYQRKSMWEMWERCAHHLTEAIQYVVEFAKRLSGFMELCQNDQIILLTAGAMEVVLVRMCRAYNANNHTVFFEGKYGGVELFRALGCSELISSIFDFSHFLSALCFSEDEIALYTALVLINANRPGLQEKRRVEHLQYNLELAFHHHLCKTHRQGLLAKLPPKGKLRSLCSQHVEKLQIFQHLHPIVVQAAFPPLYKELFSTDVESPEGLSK
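Drosophila S2 cells stably expressing Gal4-DBD/mouse RORγ fusion under metallothionein promoter plus UAS-luciferase; compound 1 h, then 700 uM CuSO4 induction for 20 h at ambient temperature; inhibition read as reduced luminescence.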
ELG1 repair inh: inhibitors of ELG1-dependent DNA repair in HEK293T cells; AID 504467; HEK293T ELG1-luciferase reporter, luminescence, 16 h; DNA damage induced by 5-fluorouridine; 330,000 compounds, 2.3% hits; Potency, µM (titrated, usually from 46.1 µM), without a hit: at the top dose activity change, negative = inhibition, most hits filed as inhibitors; note: potency is the fitted concentration of half-maximal effect; nearly all actives have a fitted effect of over 55% in size
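Luminescence from the luciferase reporter, measured 30 min after ONE-Glo reagent at room temperature, was the read-out. Beforehand, 2,000 cells per well were exposed for 16 hr at 37 °C to 5-fluorouridine together with compound or vehicle.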
An asterisk follows results filed as active; ? = inconclusive; · = no result shown; [ ] = another dose, or the depositor's remark. In the library only some 21% were active in any assay of this set; here they are far more common. Unless noted, calls come from the whole dose curve; as a rule, active = well fitted curve in the direction sought with a large enough effect; inconclusive = small, poorly fitted or top-dose-only effect, or another doubt; inactive = no such curve, though single readings can be large; an effect the other way counts as inactive or inconclusive. % is set by controls: 0 for no effect and ±100 for the full control effect.

SMILES | DT40 TDP1 CPT | TDP1 cell noCPT | VP16 counter | IL-1B inflam inh | RORg inh | ELG1 repair inh
CCOC(=O)N1CCN(Cc2nc3c(c(=O)n(C)c(=O)n3C)n2CCC(C)C)CC1 | -29% | ? | -10% | 7 | 3% | 5%
COc1ccc(CNc2ccnc(-c3ccccc3C(F)(F)F)n2)c(OC)c1 | ? | ? | -1% | · | 19% | ·
O=S(=O)(c1ccc2c(c1)CCC2)N1CCNCC1 | 2% | -16% | · | -6 | · | 2%
COc1ccc(/C=N\NC(=O)c2cc(O)c(O)c(O)c2)cc1COc1ccc(C(=O)OCC(C)C)cc1 | ? | 21µM* | -22% | 58 | -8% | ?
Cc1ccc(C2(O)CN(c3ccccc3C)C3=[N+]2CCS3)cc1 (stereo not given) | 12µM* | 18µM* | ? | 30 | -40% | 3%
O=C(CSc1nnc2scc(-c3ccccc3)n12)Nc1nsc(-c2ccc(Cl)cc2)n1 | 16µM* | 21µM* | · | 33 | · | ·
CN(NS(=O)(=O)c1ccc(Br)cc1)c1nc(C(F)(F)F)nc2ccccc12 | 23µM* | ? | ? | -55* | ? | 21µM*
COc1ccc(OC)c(NC(=O)C2(C)CCN2Cc2ccccc2OC(F)F)c1 (stereo not given) | ? | 16µM* | · | -17 | · | ·
Cc1cc2nc(-c3ccccc3)c(CC3CCCCC3)n2c(C)c1Br | 23µM* | 15µM* | · | 33 | · | ·
COc1cc2c(cc1NC(=O)COC(=O)CNC(=O)c1ccccc1)oc1ccccc12 | 1% | -18% | 6.3µM* | -4 | 11µM* | ?
O=C(N/N=C/c1ccccn1)c1ccc(Cl)c(Cl)c1 | · | · | 0.63µM* | · | ? | ?
COc1cc(OC)c(NC(=O)C2CC(=O)N(c3ccc4c(c3)OCCO4)C2)cc1Cl (stereo not given) | -1% | -14% | · | -7 | · | -21%
CN(C)CC1CCC/C(=C\c2ccc(OC(=O)/C=C/c3ccc(Cl)c(Cl)c3)cc2)C1=O (stereo not given) | 0.73µM* | 0.92µM* | · | ? | · | ·
O=C(CCN1CCN2CCCC2C1)N1c2ccccc2Sc2ccc(Cl)cc21 (stereo not given) | ? | ? | 11% | -9 | -7% | 5%
OCCCn1c(C2CCCN2c2nc(-c3ccc(F)cc3)cs2)nc2cc(Cl)c(Cl)cc21 (stereo not given) | ? | 16µM* | · | -9 | · | ·
CCCCCC1CCC(C(=O)NNC(=S)NCC)CC1 (stereo not given) | 23µM* | ? | ? | -20 | ? | -3%
Cc1ccc(S(=O)(=O)NC2CC(C)(C)N(O)C(C)(C)C2)cc1 | ? | 21µM* | · | 19 | · | -1%
CCN(CC)c1ccc2cc(-c3nc(-c4cc(OC)c(OC)c(OC)c4)no3)c(=O)oc2c1 | 21µM* | 10µM* | · | · | · | ·
CCN1C(=O)[C@H]2[C@H]3[C@H](O)[C@H](O)C/C(=N/O[C@@H](C)CN4CCCCc5nc(C)c(C)cc54)[C@@H]3CC[C@@H]2C1=O | · | · | -5%[10 µM] | · | -11%[10 µM] | ·
CC(C)C(=O)Nc1cc(C(F)(F)F)ccc1N1CCOCC1 | -25% | -21% | 1% | 10 | 37% | 20%
CC(C)c1cc(C(F)(F)F)n2nc(C(=O)Nc3ccc4c(c3)OCO4)cc2n1 | -17% | -9% | -3% | -28 | 40% | ?
Cc1ccccc1Cn1nc(C)c(NC(=O)c2noc3c2CC(C(C)(C)C)CC3)c1C (stereo not given) | ? | ? | -4% | ? | ? | ?
COc1cc(/C=N/NC(=O)c2csc3c2CCCC3)cc(OC)c1O | ? | 5.2µM* | 0% | -7 | 9% | -1%
Cc1ccc(S(=O)(=O)c2nnn(CC(=O)Nc3ccccc3C)c2N)cc1C | ? | 15µM* | · | · | · | ·
Cn1c(=O)c(C(=S)NC(=O)C2CC2)c(N)n(Cc2ccccc2)c1=O | · | · | 1µM* | · | 1.3µM* | -8%
CCOC(=O)CC1(C)c2nc(NC(C)=O)sc2Cc2sc(NC(C)=O)nc21 | -12% | -16% | · | 54 | · | ·
